Results filed as inconclusive are left out. Where a call stands in place of a potency, no number is given. The source made the active and inactive calls. The call rests on the fitted dose curve; in most records, active means well fitted curve in the direction sought with a large enough effect; inconclusive means small, poorly fitted or top-dose-only effect, or another doubt; inactive means no such curve, though single readings can be large; an effect the other way counts as inactive or inconclusive.

The record followed here is PubChem BioAssay (NCATS).

The nature of the first experiment: qHTS of Nrf2 Activators: LOPAC Validation (AID 624149). To be noted: Nrf2/ARE reporter cell assay; series mostly up to 46.1 µM. In short, it runs like this:
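Following overnight seeding in 5% FBS OPTI-MEM, AREc32_Fluc cells receive compounds for a 24 hr incubation at 37 deg C with 5% CO2. Steady-Glo is added, and after 30 min at RT luminescence is recorded.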
Background: qHTS replaces the single test concentration by a dilution series.
As to `c1ccc(C(NCc2cccnc2)(c2ccccc2)c2ccccc2)cc1`, the Potency result was “inactive”. Same read-out and setting: next, `N[C@@H](Cc1ccc(F)cc1)C(=O)O`: “inactive”; `COc1cc(/C=C(\C#N)C(=O)Nc2nnc(C(F)(F)F)s2)ccc1OCc1ccc(C(F)(F)F)cc1C(F)(F)F`: “inactive”. The same measure, in the same setting: to `COc1cc([C@@H]2c3cc4c(cc3[C@H](O)C3COC(=O)[C@@H]32)OCO4)cc(OC)c1OC` (stereo not given in full) belongs “inactive”. On the same count and under the same terms, to `c1ccc2c(c1)CCC[C@H]2Nc1nc2ccccc2[nH]1` belongs “inactive”. Turning to `CN(C)CCC(c1ccc(Br)cc1)c1ccccn1` (stereo not given), the Potency entry was “inactive”.

In the case of `O=S(=O)(c1cccc2c(Cl)cccc12)N1CCCNCC1`, the Potency entry was “inactive”. On the same count and under the same terms, to `O=C(O)/C=C/c1ccc(O)c(O)c1` belongs “inactive”; to `Cn1cc(C(F)(F)F)nc1-c1ccc(OCC(O)CNCCOc2ccc(O)c(C(N)=O)c2)cc1` (stereo not given), “inactive”. Take `COc1cc(CNC(=O)CCCCCCC(C)C)ccc1O`: the Potency result was “inactive”. Consider `CC(=O)N[C@@H](Cc1c[nH]c2ccccc12)C(=O)OCc1cc(C(F)(F)F)cc(C(F)(F)F)c1`, for which the Potency entry was “inactive”.

As for `CC(=O)O[C@H]1Cc2ccccc2N(C(N)=O)c2ccccc21`, the Potency entry was “inactive”. As for `CC(C)[C@@H]1CC[C@@H](C)C[C@@H]1P(=O)(c1ccccc1)c1ccccc1`, the Potency entry was “inactive”. Take `Nc1ncnc2c1c(-c1ccc(Oc3ccccc3)cc1)cn2C1CCCC1`: the Potency entry was “inactive”.

As to `CCCCCCCCCCC(C)(C)C(=O)Nc1c(OC)cc(OC)cc1OC`, the Potency result was “inactive”.

For `O=c1ccc2c(OCCCCc3ccccc3)c3ccoc3cc2o1`, the Potency result is “inactive”. On the same count and under the same terms, to `O=c1cc(-c2ccccc2F)[nH]c2cc3c(cc12)OCO3` belongs “inactive”. Still for that read-out and setting: next, `Nc1ncnc2c1nc(Br)n2C1OC2COP(=O)(O)O[C@@H]2C1O` (stereo not given in full): “inactive”.

The nature of another experiment: HTS Assay for Allosteric Antagonists of the Human D2 Dopamine Receptor: Hit Validation in HTRF (AID 624455). Further: potency means the concentration at half of the fitted maximal effect.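 Further: stable D1 dopamine receptor cell line scored for blocking the D1 response.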 The conditions noted are these: Cells stably expressing D1 dopamine receptor, inhibition mode; series mostly up to 46.1 µM. Put shortly:
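Validation of hits used D1 receptor stably expressed in cells with HTRF detection of response inhibition; origin screen measured calcium flux following EC80 dopamine in a force-coupled, inducible Hek293 Trex D2 cell line.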
For orientation: TR-FRET usually uses a lanthanide donor and a delayed reading to cut background.
With `CCN(c1nc(N)c(C(=O)N=C(N)N)nc1Cl)C(C)C`, the Potency result is “inactive”. Still for that read-out and setting: next, `O=C1Nc2ccc(I)cc2/C1=C/c1cc(Br)c(O)c(Br)c1`: “inactive”; `COc1cc(N)c(Cl)cc1C(=O)OCCN1CCCCC1`: “inactive”. The same measure, in the same setting: next, `CC[n+]1c(/C=C/C=C2/N(C)c3ccccc3C2(C)C)sc2ccccc21`: “inactive”; `CCCCCCCC/C=C\CCCCCCCC(=O)NCCc1ccc(O)c(O)c1`: 651 nM (active); `CNCCc1cnc(CCC(c2ccccc2)c2ccccc2)[nH]1`: “inactive”.

Turning to `C[C@]12C=CC(=O)C=C1CC[C@@H]1C2=CC[C@]2(C)[C@@H](C(=O)CN3CCN(c4cc(N5CCCC5)nc(N5CCCC5)n4)CC3)CC[C@@H]12`, the Potency result was “inactive”. For the compound `C[C@@H](NCCc1ccc(O)cc1)[C@@H](O)c1ccc(O)cc1`, the Potency result was “inactive”. The same measure, in the same setting: to `CN1Cc2sccc2C(c2ccc(O)c(O)c2)C1` (stereo not given) belongs 16.4 nM (active). In the case of `CCCCCC[C@@H]([C@@H](C)O)n1cnc2c(N)ncnc21`, the Potency result is “inactive”. For the compound `C[C@H](O)C(=O)C1=Nc2c(nc(N)[nH]c2=O)NC1`, the Potency result was “inactive”. As for `NCCNS(=O)(=O)c1cccc2c(Cl)cccc12`, the Potency result is “inactive”.

As for `O=c1onc2n1-c1cc(Br)ccc1OC2`, the Potency result is “inactive”.

For the compound `OC1(c2ccc(Cl)cc2)CCN(Cc2c[nH]c3ccccc23)CC1`, the Potency result was “inactive”.

With `C[C@H]1CC2C3CCC4=CC(=O)C=C[C@]4(C)[C@@]3(Cl)[C@@H](O)C[C@]2(C)[C@@]1(O)C(=O)CO` (stereo not given in full), the Potency entry is “inactive”.

Take `CCCCCCN(CCCCCC)C(=O)Cc1c(-c2ccc(F)cc2)[nH]c2ccccc12`: the Potency entry is “inactive”. Turning to `CN(CC[C@@H](Oc1ccc(C(F)(F)F)cc1)c1ccccc1)CC(=O)O`, the Potency entry is “inactive”.

Take `N#Cc1cc([N+](=O)[O-])c2sc(C(N)=O)[n+]([O-])c2c1`: the Potency result is “inactive”.

`c1ccc(C(NCc2cccnc2)(c2ccccc2)c2ccccc2)cc1`: the Potency result was “inactive”.

Regarding `N[C@@H](Cc1ccc(F)cc1)C(=O)O`, the Potency entry was “inactive”. On to `COc1cc(/C=C(\C#N)C(=O)Nc2nnc(C(F)(F)F)s2)ccc1OCc1ccc(C(F)(F)F)cc1C(F)(F)F`, for which the Potency entry was “inactive”. Take `COc1cc([C@@H]2c3cc4c(cc3[C@H](O)C3COC(=O)[C@@H]32)OCO4)cc(OC)c1OC` (stereo not given in full): the Potency result was “inactive”. Still for that read-out and setting: to `c1ccc2c(c1)CCC[C@H]2Nc1nc2ccccc2[nH]1` belongs “inactive”; to `CN(C)CCC(c1ccc(Br)cc1)c1ccccn1` (stereo not given), “inactive”. Same read-out and setting: to `O=S(=O)(c1cccc2c(Cl)cccc12)N1CCCNCC1` belongs “inactive”; to `O=C(O)/C=C/c1ccc(O)c(O)c1`, “inactive”. Still for that read-out and setting: to `Cn1cc(C(F)(F)F)nc1-c1ccc(OCC(O)CNCCOc2ccc(O)c(C(N)=O)c2)cc1` (stereo not given) belongs “inactive”; to `COc1cc(CNC(=O)CCCCCCC(C)C)ccc1O`, “inactive”; to `CC(=O)N[C@@H](Cc1c[nH]c2ccccc12)C(=O)OCc1cc(C(F)(F)F)cc(C(F)(F)F)c1`, “inactive”. For `CC(=O)O[C@H]1Cc2ccccc2N(C(N)=O)c2ccccc21`, the Potency entry is “inactive”. Still for that read-out and setting: next, `CC(C)[C@@H]1CC[C@@H](C)C[C@@H]1P(=O)(c1ccccc1)c1ccccc1`: “inactive”; `Nc1ncnc2c1c(-c1ccc(Oc3ccccc3)cc1)cn2C1CCCC1`: “inactive”; `CCCCCCCCCCC(C)(C)C(=O)Nc1c(OC)cc(OC)cc1OC`: “inactive”. Same read-out and setting: to `O=c1ccc2c(OCCCCc3ccccc3)c3ccoc3cc2o1` belongs “inactive”; to `CC(C)NC[C@H](O)COc1cccc2ccccc12`, “inactive”.

For `O=c1cc(-c2ccccc2F)[nH]c2cc3c(cc12)OCO3`, the Potency result was “inactive”. Same read-out and setting: to `Nc1ncnc2c1nc(Br)n2C1OC2COP(=O)(O)O[C@@H]2C1O` (stereo not given in full) belongs 11600 nM (active).
